# Reference: PubChem BioAssay AID651814 (National Center for Advancing Translational Sciences (NCATS), 2012)
# In all, about 2,100 compounds went through this assay and about 590 (28%) were called active. Roughly 42% stayed inconclusive and do not appear here. The list shows a part of the results. Values without a mark were called inactive. Calls follow the shape of the dose curve; as a rule, active = well fitted inhibition curve with a large enough effect; inconclusive = small, poorly fitted or top-dose-only effect; inactive = flat fitted curve, though single readings scatter.
# Target: DNA dC->dU-editing enzyme APOBEC-3F (Homo sapiens) (UniProt Q8IUX4)
# Assay: qHTS for inhibitors of Vif-A3F interactions: Cherry picks; also: nearly all actives have a fitted effect of over 70% in size;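 as to max response: % of control where 0% means no effect; active compounds raise eYFP fluorescence by blocking Vif-driven A3F loss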
# Details: HeLa A3F-eYFP + Vif (tagged APOBEC3F with the HIV-1 protein that degrades it), eYFP fluorescence, 24 h
# Procedure, shortened: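 HeLa cells stably expressing A3F-eYFP plus Vif, cultured overnight, then exposed to compounds at several concentrations for 24 h at 37 deg C. Reduced Vif-driven degradation read as rising eYFP fluorescence (488 nm ex/500-530 nm em) by laser-scanning cytometry; MG132 as positive control.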
# Potency is read from the fitted curve at half-maximal effect.
# Sequence of DNA dC->dU-editing enzyme APOBEC-3F (Homo sapiens) (Q8IUX4 whole entry, looked up): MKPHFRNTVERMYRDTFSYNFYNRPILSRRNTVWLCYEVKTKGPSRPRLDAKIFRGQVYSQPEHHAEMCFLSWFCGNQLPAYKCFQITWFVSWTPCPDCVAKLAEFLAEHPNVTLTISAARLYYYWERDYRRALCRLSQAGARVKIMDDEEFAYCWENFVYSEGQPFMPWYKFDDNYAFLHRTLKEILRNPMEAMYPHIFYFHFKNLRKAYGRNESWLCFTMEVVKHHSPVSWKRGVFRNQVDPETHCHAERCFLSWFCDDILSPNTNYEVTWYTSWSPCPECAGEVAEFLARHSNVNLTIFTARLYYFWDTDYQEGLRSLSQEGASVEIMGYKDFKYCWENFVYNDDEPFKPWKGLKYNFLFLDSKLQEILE
Compound,max response [%],Potency
COc1ccc2[nH]c3c(c2c1)CCNC3c1ccc([N+](=O)[O-])o1 (stereo not given),–,23.1 µM (active)
N#Cc1cccc(NC(=O)CSc2ccc3c4c(cccc24)C(=O)c2ccccc2-3)c1,–,2.31 µM (active)
CCOC(=O)c1ccc(/C=C2/C=C(c3ccccc3)N(c3ccc(Cl)c(C(=O)O)c3)C2=O)cc1,–,20.6 µM (active)
CC12CC3CC(C)(C1)CC(C(=O)NC(=S)N1CCOCC1)(C3)C2,4.69,–
Clc1ccccc1C1CC(c2ccccc2)=Nc2ccccc2N1 (stereo not given),-7.9,–
COc1ccc(NC(=O)c2oc3ccc(S(=O)(=O)N4CCOCC4)cc3c2C)cc1,-0.455,–
COc1ccc2oc(=O)c(-c3nc4ccccc4o3)cc2c1,–,20.6 µM (active)
COC1=C(OC)C(=O)C(Sc2ccc3ccccc3c2)=CC1=O,-9.94,–
Cc1ccccc1NC(=O)c1sc2nc3c(c(-c4ccco4)c2c1N)CCC3,-22.7,–
O=C(NC(=S)N1CCN(c2ccccn2)CC1)c1ccccc1,0.282,–
CO/N=C/c1ccc(OC)c(Oc2nc(OC)cc(OC)n2)c1,-21.4,–
Cn1c2ccccc2c2ccc3c(c21)C(=O)C=CC3=O,5.63,–
CCc1cccc2c(C(O)c3c[nH]c4ccccc34)c[nH]c12 (stereo not given),–,18.4 µM (active)
COc1ccc(C(=O)NC(=S)NCc2cccnc2)cc1Cl,-3.18,–
O=S(=O)(N=C1C=CC(=NS(=O)(=O)c2ccccc2)c2ccccc21)c1ccccc1,-24.1,–
Cc1cc(/C=C2\SC(=S)N(Cc3ccco3)C2=O)c(C)n1-c1ccccc1,–,18.4 µM (active)
COc1ccccc1C(=O)NC(=S)Nc1ccc(NC(=O)c2ccco2)cc1,-12.8,–
CN(C)S(=O)(=O)c1ccc2c(c1)/C(=C/c1cc3c([nH]1)CCCC3)C(=O)N2,–,2.23 µM (active)
Cc1cc(/C=N/NC(=O)c2cc3ccccc3o2)c(C)n1C,-15.8,–
O=C(NCCc1ccccc1Cl)c1ccc(Cn2c(=O)c3cccn3c3cccnc32)cc1,–,20.6 µM (active)
CCOc1ccccc1N1CC(c2nc3ccccc3n2Cc2c(C)cc(C)cc2C)CC1=O (stereo not given),-7.39,–
Cc1ccc(NC(=O)c2ccc([N+](=O)[O-])s2)cc1S(=O)(=O)N1CCOCC1,-11.7,–
O=C(O)c1ccc(-c2ccc(/C=N/Nc3ccc([N+](=O)[O-])cc3)o2)cc1,–,15.8 µM (active)

Compound,max response [%],Potency
CCOC1=C2CN(S(=O)(=O)c3ccc(C)cc3)[C@H](c3cccc4ccccc34)C[C@H]2C(C#N)(C#N)C(C#N)(C#N)C1,-5.21,–
CCOc1cc(/C=C(/C#N)C(=O)Nc2ccc(O)cc2)cc(Br)c1O,–,15.8 µM (active)
CN(C)c1ccc(C=Cc2nccc3ccccc23)cc1,–,11.2 µM (active)
N#C/C(=C\c1cccc(O)c1)c1nc2ccccc2o1,–,3.53 µM (active)
O=S(=O)(Nc1nc2ccccc2nc1N1CCc2ccccc2C1)c1ccc(Br)cc1,-17,–
CC1C/C(=C/c2cccs2)C(=O)/C(=C/c2cccs2)C1 (stereo not given),-0.33,–
N#C/C(=C/c1ccc(N2CCOCC2)o1)C(=O)NC1CCCCC1,–,16.4 µM (active)
CC(=O)/C(N=Nc1cc(C)ccc1O)=C(\C)O,–,20.6 µM (active)
COC(=O)c1c(-c2ccccc2Cl)noc1/C=C/N(C)C,2.98,–
O=c1[nH]c2ccccc2n2c(C(F)(F)F)nnc12,-23.2,–
COc1cc(/C=C(\C#N)c2nc3ccccc3[nH]2)ccc1OCc1ccccc1F,–,18.4 µM (active)
Cc1cccn2c(=O)c3cc(C#N)c(=NC(=O)c4cccs4)n(CCCOC(C)C)c3nc12,-23.5,–
Cc1cc2nc3s/c(=C/c4ccc(-c5ccccc5C(=O)O)o4)c(=O)n3c2cc1C,–,20.6 µM (active)
COc1cccc(/C(O)=C/c2nc3ccc(C(=O)NCCc4ccc(Cl)cc4)cc3[nH]c2=O)c1,–,8.2 µM (active)
CCCC(=O)NC1=C(Cl)C(=O)c2ccccc2C1=O,5.27,–
COc1cc(/C=C2/SC(=S)N(CCC(=O)Nc3ccccc3)C2=O)cc(OC)c1OC,–,18.4 µM (active)
CC(=O)Nc1ccc(Nc2c3c4c(cccc4n(C)c2=O)C(=O)c2ccccc2-3)cc1,-27.5,–
O=C(Nc1ccccc1OC(=O)c1ccccc1)c1ccccc1,–,17.7 µM (active)
O=[N+]([O-])c1ccc(N/N=C\c2cccn2-c2ccccc2)nc1,–,14 µM (active)
Cc1cccc2cc3c(N)c(C(=O)N4CCc5ccccc54)sc3nc12,–,6.51 µM (active)
O=C(/C=C/c1cccs1)NCc1ccc2c(c1)OCO2,1.53,–
COc1ccc(NC(=O)/C(C#N)=C\C=C\c2ccco2)cc1,-29.2,–
